Experimental data published in ChEMBL document CHEMBL3988442, “University of Dundee, Small-Polar-MMV Screening Library” (2021).

Molecular target: T1, Aspartate--tRNA(Asp/Asn) ligase (Mycobacterium tuberculosis (strain ATCC 25618 / H37Rv)) (UniProt P9WFW3)
T1 sequence (whole entry): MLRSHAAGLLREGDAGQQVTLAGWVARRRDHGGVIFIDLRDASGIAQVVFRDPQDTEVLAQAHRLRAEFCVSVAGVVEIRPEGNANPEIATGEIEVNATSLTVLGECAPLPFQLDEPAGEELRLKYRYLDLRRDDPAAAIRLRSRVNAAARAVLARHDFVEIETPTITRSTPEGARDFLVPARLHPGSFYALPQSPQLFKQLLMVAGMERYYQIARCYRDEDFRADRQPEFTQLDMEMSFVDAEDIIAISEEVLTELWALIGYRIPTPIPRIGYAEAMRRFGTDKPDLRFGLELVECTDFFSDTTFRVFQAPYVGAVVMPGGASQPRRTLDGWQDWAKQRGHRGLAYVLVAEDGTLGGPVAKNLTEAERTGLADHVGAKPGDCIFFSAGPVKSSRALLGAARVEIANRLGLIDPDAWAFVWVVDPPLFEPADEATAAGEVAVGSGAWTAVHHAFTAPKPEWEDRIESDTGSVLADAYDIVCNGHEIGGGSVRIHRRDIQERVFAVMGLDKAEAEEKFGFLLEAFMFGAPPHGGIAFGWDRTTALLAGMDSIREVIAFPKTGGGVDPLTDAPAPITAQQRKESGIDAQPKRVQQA
Assay: Assay for Asp RNA synthetase-1 from Mycobacterium tuberculosis
Format: functional
Design: scale not given: in the data most compounds retested in dose-response had high values
Conditions: 30 µM

First: O=C(NCC1CCCO1)c1c(-n2cnnn2)sc2c1CCC2 (centres undefined)
Second: CCc1nc(CC(=O)Nc2cnn(CC3CCCO3)c2)cs1 (centres undefined)
The Percent Effect of the first is lower: 1.11% for the first, 1.86% for the second.

Compared with `Cc1ncsc1C(=O)NCCSCc1cccs1`, `COc1ccc(C)cc1C(C)NC(=O)NCCCn1cncn1` (centres undefined) is higher in Percent Effect: 2.21% for the first, 2.78% for the second.

Compared with `Cc1cccc(CN2C(=O)CCC23CCN(Cc2cccn2C)CC3)n1`, `NC(=O)c1ccc2c(c1)nc1n2CCN(Cc2ccco2)C1` is higher in Percent Effect: 0.796% for the first, 6.41% for the second.

First: CCc1nc(CN(C)C2CCN(CCn3cc(C#N)cn3)C2)no1 (centres undefined)
Second: CCc1nc(C2CCCN2C(=O)c2c[nH]c(C)n2)no1 (centres undefined)
The Percent Effect of the first is higher: 9.06% for the first, -7.28% for the second.

First: Cn1cnnc1S(=O)(=O)C1CCN(S(=O)(=O)C2CC2)CC1
Second: CC(=O)N1CCC(CN2CCN(Cc3nccn3C)C(C)C2)CC1 (centres undefined)
The Percent Effect of the first is lower: -0.604% for the first, 7.78% for the second.

Compared with `Cn1cc(CNCC2Cn3nnc(-c4ccccc4)c3CO2)cn1` (centres undefined), `O=C(Cn1ccnc1)N1C[C@@H]2CC[C@H](Oc3ccccc3)[C@@H]2C1` is lower in Percent Effect: 5.57% for the first, 5.52% for the second.

Compared with `O=C(CN1CCC(c2cccc(F)c2)C1)NCc1ccco1` (centres undefined), `O=S(=O)(Cc1ccccc1)NCc1ccco1` is lower in Percent Effect: -0.144% for the first, -3.04% for the second.

First: CSCc1cccc(S(=O)(=O)NCCCn2ccnc2)c1
Second: CCOc1ccc(S(=O)(=O)NCc2cccnc2N(C)C)cc1
The Percent Effect of the first is higher: 11% for the first, 1.46% for the second.

First: CC(=O)NCC(=O)N1C[C@H](OCc2cccnc2)[C@H]2COC[C@H]21
Second: O=C(C1=CCCC1)N1CCC[C@]2(C[C@@H](OCc3ccncc3)CO2)C1
The Percent Effect of the first is lower: -1.31% for the first, 5.27% for the second.

Compared with `Cc1nc(C)n(CC2CCCN(c3ncnc4c3CCC4)C2)n1` (centres undefined), `c1cncc(CN2CCc3ncnc(C4CCOC4)c3CC2)c1` (centres undefined) is higher in Percent Effect: 2.14% for the first, 3.1% for the second.

Compared with `CNC(=O)C(NC(=O)c1nccn2ccnc12)c1ccc(F)c(F)c1` (centres undefined), `O=C(CN1CCCCC1C1OCCO1)Nc1ccc(F)c(F)c1` (centres undefined) is higher in Percent Effect: 0.0141% for the first, 3.65% for the second.

Compared with `Cc1cc(OCC(=O)NC(C)c2ccc(N3CCOCC3)cc2)no1` (centres undefined), `Cc1ccc(SCC(=O)NS(=O)(=O)c2ccc3c(c2)OCCO3)cc1` is lower in Percent Effect: 5.44% for the first, 3.3% for the second.

Going from `Cc1cc(C)n(C2CCCN(C(=O)COCC(F)(F)F)C2)n1` (centres undefined) to `Cc1nccn1C1CCCN(C(=O)c2ccc3c(c2)NC(=O)CO3)C1` (centres undefined), the Percent Effect rises from -4.61% to -2.02%.

Going from `Cc1ccc(Cc2cnc(NC(=O)C3CNC(=O)N3)s2)cc1F` (centres undefined) to `CN(C)C(=O)CO[C@H]1CN(Cc2ccc(F)cc2)[C@@H]2CCCO[C@H]12`, the Percent Effect rises from -6.24% to 5.68%.

Going from `c1ccc(-c2noc(CN3CCc4cncnc4C3)n2)nc1` to `O=C(NCc1cc[nH]n1)N1CCN(c2ccccc2Cl)CC1`, the Percent Effect falls from 2.21% to 0.562%.

First: CCOc1ccc(Cl)c(C(=O)N(C)C)n1
Second: Cc1csc(N2CCN(C(=O)Cc3ccc(C)s3)CC2)n1
The Percent Effect of the first is higher: -0.544% for the first, -4.4% for the second.

Going from `CCOCC(O)CN1CCN(C(=O)C2CC2)CC1` (centres undefined) to `COc1cccc(CC2CN(C3CCN(C(C)=O)CC3)CCO2)c1` (centres undefined), the Percent Effect falls from 1.82% to -4.28%.

Compared with `COC(=O)c1sccc1NC(=O)C1CCCN1C(=O)c1ccco1` (centres undefined), `COC(=O)CCC(=O)N1CCC2(CN(Cc3cccc(F)c3)C2)C1` is higher in Percent Effect: -0.808% for the first, 8.76% for the second.

Going from `CN(CC(=O)NC1(C#N)CCCC1)C1CCCN(c2cccnn2)C1` (centres undefined) to `O=C(NCC1CC1)C1CN(C(=O)c2ccncc2)CC12CCOCC2` (centres undefined), the Percent Effect falls from 7.28% to 3.22%.

For `CN(C(=O)Cn1nc(-c2ccc(F)cc2)oc1=O)C1CCS(=O)(=O)C1` (centres undefined), the Percent Effect was 4.6%.
